Laboratory results: PubChem BioAssay
Unmarked numbers belong to inactive results. The source made the active and inactive calls. Rule as the data show it: active = fold change permeability below about 0.7 or above about 1.3; inactive = in between.

Assay: modulators of brain endothelial barrier permeability, primary screen, cell-based, FITC-avidin fluorescence, HTS (AID 1963498); also: test concentration not given here
Conditions: actives lie on both sides

CCCOc1ccccc1-c1nc2n[nH]nc2c(=O)[nH]1
fold change permeability: 1.9 (active)

CC(=O)N=c1sc(S(N)(=O)=O)nn1C
fold change permeability: 1.4 (active)

Clc1cccc(Cl)c1CSc1nnc(-c2cnccn2)s1
fold change permeability: 1.2
